PubChem BioAssay AID977630 (Broad Institute, 2014)
Hit rate of the full screen: of about 1,600 compounds, fewer than 10 were called active. About 48% were inconclusive and are not listed.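 The calls were made as follows: active = Normal-ribosome green reporter loss at least double humanized-ribosome red reporter loss, with overall culture growth inhibition under a set limit; inconclusive = no clear call, values can overlap the other calls; inactive = the rest.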 Only a sample is shown. Entries with a potency or affinity are not part of this list.

Experiment: growth inhibition of wild-type GFP E. coli, H38-humanized RFP comparator, dose response, H38 mutant RFP vs wild-type GFP, cherry-pick (AID 977630);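 also: wild-type GFP strain mixed equally with humanized-ribosome H38 mutant expressing RFP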
Details: mixed culture, 24 h; series mostly up to 50 µM; activity change, negative = inhibition: at the top concentration

Activity change, negative = inhibition, inactive:
CC(C)(C)NC(=O)C(c1ccncc1)N(Cc1ccc(F)cc1)C(=O)c1ccc(-c2ccccc2)[nH]1 (centres undefined) 7.88, Cc1ccc(C(=O)C2Oc3ccccc3C3CC(c4ccc(C)cc4)=NN23)cc1 (centres undefined) 9.36, Cc1nc(N2CCC(C)CC2)c(C#N)c(C)c1[N+](=O)[O-] -13.2, Cc1cc(NC(=O)CCN2C(=O)C3C4C=CC(C4)C3C2=O)ccc1Br (centres undefined) -16.8, CCOc1ccc2[nH]c3c(NCCN(C)C)ncnc3c2c1 -14.5, Cc1ccc(S(=O)(=O)N(C(=O)c2ccncc2)c2ccc(OC(=O)c3ccncc3)cc2)c(C)c1 -4.92, COc1ccc(C(NC(=O)C2CCN(CCOc3ccc(Cl)cc3Cl)CC2)c2ccccc2C)cn1 (centres undefined) -11.5, COc1cccc(-c2ccc(NC(=O)C3CCCN(Cc4cnn(C(C)C)c4)C3)cc2)c1 (centres undefined) -10.3, Cc1cccc(NC(=O)c2c(C)nn(-c3ccccc3)c2Cl)c1 -12.1, CC(C)Oc1cccc(C(=O)C2CCCN(C(=O)c3cc(C(F)(F)F)[nH]n3)C2)c1 (centres undefined) -16.1, Cc1ccccc1-c1nc(CS(=O)(=O)CC(=O)N2CCCCC2)c(C)o1 -7.64, COc1cccc(NC(=O)C(c2ccccc2)N2CCN(c3ccccn3)CC2)c1 (centres undefined) 0.522, COC(=O)c1ccc2nc(-c3ccc(F)cc3)c(Cc3cccc(F)c3)n2c1 8.32, COc1ccc(-c2nn(-c3ccccc3C)cc2CNCc2cccnc2)cc1F 0.878, CC1CCc2c(sc3ncn4c(SCC(=O)NCc5ccco5)nnc4c23)C1 (centres undefined) 0.062, CC1CN(CC(=O)Nc2nc3ccccc3s2)CC(C)O1 (centres undefined) 9.37, O=S(=O)(Nc1ccccc1N1CCCCC1)c1cccs1 -10.8, Cc1ccn2cc(-c3cccc(NC(=O)c4cccs4)c3)nc2c1 -0.986, O=S(=O)(Cc1ccc(Cl)cc1)N1CCN(Cc2ccc3c(c2)OCO3)CC1 33, Cc1cccc(NS(=O)(=O)c2cc3c(cc2C)NC(=O)CO3)c1 2.86, O=C(CSCc1c(Cl)cccc1Cl)NCc1ccccn1 -3.03, Cc1cccc(N2CCN(Cc3nc(-c4ccc(F)cc4F)oc3C)CC2)n1 -12.6, CCNc1nc(N)c(C(=O)C23CC4CC(CC(C4)C2)C3)s1 -3.15, CNC(=O)c1sc(-c2ccccn2)nc1C 43.1, Cc1cc(C)c(OCCN(C)Cc2ccccc2)c(Br)c1 -6.16, O=C(Nc1cc(S(=O)(=O)N2CCCCC2)ccc1N1CCCCC1)C1CC1 -2.36, CCCCNC(=O)c1c(N)[nH]c(C(=O)c2ccccc2)c1-c1ccccn1 -9.15, Cc1nn(S(=O)(=O)c2ccc(Cl)cc2)c(C)c1Sc1ccc([N+](=O)[O-])cc1 2.54, Cc1cccc(NC(=O)c2sc3nc(-c4ccccc4)cn3c2C)n1 -13.7, COC(=O)c1ccc(CSc2nc3ccccc3s2)o1 1.79, COc1ccccc1-c1noc2ncnc(Nc3ccccc3C)c12 -1.41, O=C(c1cccs1)c1c[nH]cc1-c1ccccc1 -0.904, Cc1ccc(CSCC(=O)Nc2ccccc2F)cc1 -11.7, COc1ccc(NC(=O)c2ccc(COc3ccccc3Br)o2)c(OC)c1 -8.05, CCc1nnc(NC(=O)CSc2ncc(-c3ccccc3)[nH]2)s1 7.1, COc1cccc(NC(=O)C2CCC(CNS(=O)(=O)c3cccc4cccnc34)CC2)c1 (centres undefined) -8.77, CCOC(=O)c1sc(Nc2cccc(Cl)c2)nc1C 5.47, Cn1c(=O)n(C)c2cc([N+](=O)[O-])c(N3CCN(C(=O)c4cccc(F)c4)CC3)cc21 -2.34, Brc1ccc(-c2nc3c4ccccc4ccn3c2Cc2ccccc2)cc1 5.21, CCN(CC)CC(=O)Nc1sc2c(c1C(=O)c1ccccc1OC)CCC2 -11.9, O=S(=O)(Cc1ccco1)Cc1nc(-c2ccc(Cl)cc2)cs1 -12, Cc1ccccc1NS(=O)(=O)c1cc(C(=O)NCCC2=CCCCC2)ccc1C -6.86, Cc1c(CCOC(=O)C23CC4CC(CC(C4)C2)C3)sc[n+]1Cc1ccccc1 -16.3, O=C(CSc1nnc(-c2ccccc2F)n1C1CC1)Nc1cccnc1Cl -0.733, CSc1ccc(CN(C)CC(=O)NC(C)c2ccccc2)cc1 (centres undefined) -9.26, COc1cc[n+]([O-])cc1[N+](=O)[O-] 5.53, COc1ccc(OC2C(=O)N(Cc3ccc4c(c3)OCO4)C2c2sccc2C)cc1 (centres undefined) -11.6, COc1ccc(C(=O)C[n+]2ccc3c(c2)nc(-c2cc(OC)c(OC)cc2OC)n3C)cc1 -22.4, c1coc(CSc2ncnc3c2oc2ccccc23)c1 1.36, COc1cccc(SCC(=O)N2CCN(c3ccccc3)CC2)c1 2, COc1ccc(C(=O)CSc2nc3ccccc3n2CC(=O)c2ccccc2)cc1 -11.1, O=C(Nc1cscc1S(=O)(=O)c1ccccc1)c1ccccc1Cl -10.9, CC1Cc2ccccc2N1C(=O)CN1C(=O)NC(C)(CCc2ccccc2)C1=O (centres undefined) -12.9, O=C(COC(=O)c1ccc(O)cc1)Nc1ccccc1 -6.04, O=S(=O)(NC1c2cccc3cccc(c23)C1Sc1ncccn1)c1ccccc1 (centres undefined) -20, O=[N+]([O-])c1ccc(/C=C/c2ccc3cccc([N+](=O)[O-])c3n2)cc1 -3.36, Cc1cc(C(=O)Nc2ccc(Cl)cc2)c(C)n1Cc1cccs1 1.59, CCCCOc1ccc(-c2nnn(CCC(=O)N3CCOCC3)n2)cc1 -6.25, Cc1ccnc(NS(=O)(=O)c2ccc(NC(=O)c3ccc4c(c3)OCCO4)cc2)n1 -5.99, CN1N=C2c3ccccc3CCC2C1c1ccc(F)cc1 (centres undefined) -10.9, COc1ccc(-c2nc(NC(C)=O)sc2-c2ccccc2)cc1 -9.72, Nc1ccccc1Sc1c[nH]c2ccccc12 3.45, CCc1cccc(CC)c1NC(=O)Cn1c(-c2ccc(F)cc2)noc1=O 1.93, Cc1ccc(C)c(N2CCN(C(=O)CCS(=O)(=O)c3ccc4c(c3)oc(=O)n4C)CC2)c1 -13.2, CCOC(=O)c1cc2nc(-c3ccccc3)cc(C)n2n1 2.87, O=C(NCc1ccccc1)C1C(=O)Nc2ccccc2C(=O)N1c1ccc2c(c1)OCCO2 (centres undefined) -5.03, CSc1ccccc1NC(=O)CN(c1cccc(C)c1)S(C)(=O)=O 2, CC(OC(=O)COc1ccccc1)C(=O)NC1CCCC1 (centres undefined) -4.16, O=S(=O)(c1ccc(Cl)cc1)N1CCN=C1SCc1cccc(Cl)c1 -8.56
